Measured values reported in PubChem BioAssay (NCATS).
Records with an inconclusive call do not appear. Activity calls are given as the source filed them. Calls follow the shape of the dose curve; as a rule, active = well fitted curve in the direction sought with a large enough effect; inconclusive = small, poorly fitted or top-dose-only effect, or another doubt; inactive = no such curve, though single readings can be large; an effect the other way counts as inactive or inconclusive.

How the values were obtained:
[1] = MultiTox-Fluor Cytotoxicity Assay - LYMP1-002 - Dead Cells (AID 960); conditions: LYMP1-002 lymphoblastoid cells, dead-cell protease fluorescence; series mostly up to 46.1 µM;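 also: cells exposed to compound for 16 h at 37 °C; nearly all actives have a fitted effect of over 60% in size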
How it was run: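 LYMP1-002 cells 2500/well; 5 hr 37 C pre-incubation; compound 16 hr 37 C; MultiTox-Fluor reagent 60 min RT; dead-cell fluor Ex/Em 485/520. Norm. to DMSO (0%) vs 15 uM tetraoctylammonium bromide (100%); Hill AC50.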

[2] = MultiTox-Fluor Cytotoxicity Assay - LYMP1-003 - Dead Cells (AID 961); conditions: LYMP1-003 lymphoblastoid cells, dead-cell protease fluorescence; series mostly up to 92.2 µM;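 also: cells exposed to compound for 16 h at 37 °C; nearly all actives have a fitted effect of over 70% in size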
How it was run: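 Acute toxicity is scored as increased dead-cell protease activity in human lymphoblastoid LYMP1-003 cells after 16 h compound exposure in complete culture medium. Activity is normalized to DMSO basal and 15 uM tetraoctylammonium bromide as full response.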

[3] = MultiTox-Fluor Cytotoxicity Assay - LYMP1-003 - Live Cells (AID 962); conditions: LYMP1-003 lymphoblastoid cells, MultiTox-Fluor live-cell protease fluorescence; series mostly up to 92.2 µM;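 also: cells exposed to compound for 16 hours at 37 °C; cytotoxic hits lower the live-cell protease signal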
How it was run: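 qHTS, 1536-well; 2500 cells/well LYMP1-003; 5 hr 37 C settle; cpd 16 hr 37 C; MultiTox-Fluor reagent 60 min RT; live-cell protease fluor. 405/510; Hill-fit AC50; tetraoctylammonium bromide pos. ctrl.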

[4] = Cell Viability - LYMP1-003 - Assay at 24 hr (AID 963); conditions: LYMP1-003 lymphoblastoid cell viability; series mostly up to 92.2 µM
How it was run: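 Cells seeded at 2500/well, 5 hr at 37 C; compounds added; 24 hr at 37 C; CellTiter-Glo added, 30 min room temperature; luminescence read. Decrease in ATP taken as cytotoxicity, AC50 from Hill modelling.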

[5] = Cell Viability - LYMP1-003 - Assay at 40 hr (AID 964); conditions: LYMP1-003 lymphoblastoid viability; series mostly up to 92.2 µM; also: nearly all actives have a fitted effect of over 60% in size
How it was run: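 Cells were seeded at 2500 per well and incubated 5 hr at 37 C. Compounds were added across a concentration series and left 40 hr at 37 C. CellTiter-Glo was added for 30 min at room temperature before luminescence reading.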

[6] = Cell Viability - LYMP2-003 (AID 965); conditions: LYMP2-003 lymphoblastoid cell viability; series mostly up to 92.2 µM;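 also: cells exposed to compounds for 24 h before reading; nearly all actives have a fitted effect of over 50% in size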
How it was run: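 CellTiter-Glo luminescence quantified ATP loss after 24 h compound treatment of LYMP2-003 lymphoblastoid cells at 37 C. Titration series were fitted with the standard Hill equation to give AC50.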

[7] = Cell Viability - LYMP2-004 (AID 966); conditions: LYMP2-004 lymphoblastoid cell viability, qHTS; series mostly up to 92.2 µM; also: nearly all actives have a fitted effect of over 65% in size
How it was run: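 Cells seeded 2500/well, rested 5 hr at 37 C, dosed across a concentration series, incubated 24 hr at 37 C, then CellTiter-Glo added for 30 min at room temperature and luminescence read. Hill fitting gave AC50.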

[8] = Cell Viability - LYMP2-005 (AID 967); conditions: LYMP2-005 lymphoblastoid cell viability; series mostly up to 92.2 µM
How it was run: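 LYMP2-005 human lymphoblastoid cells (2500/well) were treated with compounds for 24 h at 37 C. Intracellular ATP was then measured by CellTiter-Glo luminescence after 30 min at room temperature. AC50 values came from Hill-equation fits of qHTS concentration-response data.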

[9] = Cell Viability - LYMP2-009 (AID 968); conditions: LYMP2-009 lymphoblastoid cell viability; series mostly up to 92.2 µM; also: nearly all actives have a fitted effect of over 55% in size
[10] = Cell Viability - LYMP2-011 (AID 969); conditions: LYMP2-011 lymphoblastoid cells viability; series mostly up to 92.2 µM; also: nearly all actives have a fitted effect of over 60% in size
How it was run: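 2500 cells/well, 5 hr 37 C; compound added, 24 hr 37 C; CellTiter-Glo 30 min RT; luminescence. qHTS concentration-response, Hill-equation AC50. Tetraoctylammonium bromide positive control.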

[11] = Cell Viability - LYMP2-013 (AID 970); conditions: LYMP2-013 lymphoblastoid cells viability; series mostly up to 92.2 µM; also: nearly all actives have a fitted effect of over 55% in size
How it was run: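 qHTS; 2500 lymphoblastoid cells/well; 5 hr 37 C settle; cpd 24 hr 37 C; CellTiter-Glo, 30 min RT; luminescence. AC50 = Hill fit.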

[12] = Cell Viability - LYMP2-015 (AID 971); conditions: LYMP2-015 lymphoblastoid cell viability; series mostly up to 92.2 µM; also: nearly all actives have a fitted effect of over 55% in size
How it was run: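 Luminescent ATP read-out (CellTiter-Glo) served as the viability measure after lymphoblastoid cells were exposed to compounds for 24 hours at 37 C. Concentration-response data were fitted with the Hill equation to give AC50.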

[13] = Cell Viability - LYMP2-017 (AID 972); conditions: LYMP2-017 lymphoblastoid cell viability; series mostly up to 92.2 µM; also: nearly all actives have a fitted effect of over 55% in size
How it was run: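 2500 cells/well, 5 h 37 C; cpd 24 h 37 C in complete medium; CellTiter-Glo, 30 min RT; luminescence (ATP). AC50 via Hill fit, qHTS.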

[14] = Cell Viability - LYMP2-019 (AID 973); conditions: LYMP2-019 lymphoblastoid cell line viability; series mostly up to 92.2 µM; also: nearly all actives have a fitted effect of over 55% in size
How it was run: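 Luminescent ATP read-out (CellTiter-Glo, 30 min room temperature) served as the viability measure after 24 hr treatment of lymphoblastoid cells at 37 C. Concentration-response data were fitted to the Hill equation for AC50.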

[15] = Cell Viability - LYMP2-023 (AID 975); conditions: LYMP2-023 lymphoblastoid cell viability; series mostly up to 92.2 µM
How it was run: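 2500 cells/well, 5 hr 37 C; cpd 24 hr 37 C; CellTiter-Glo, 30 min RT; luminescence. qHTS conc-response, Hill fit -> AC50. Pos ctrl tetraoctylammonium bromide.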

[16] = Cell Viability - LYMP2-025 (AID 976); conditions: LYMP2-025 lymphoblastoid cell viability; series mostly up to 92.2 µM
How it was run: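 Seed 2500 LYMP2-025 cells/well; 5 hr at 37 C; add compound; 24 hr at 37 C; add CellTiter-Glo; 30 min RT; read luminescence. AC50 from Hill-modelled concentration-response.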

[17] = Cell Viability - LYMP2-002 (AID 977); conditions: LYMP2-002 lymphoblastoid cell viability, qHTS; series mostly up to 92.2 µM;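 also: compound exposure lasted 24 h at 37 °C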
How it was run: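 Human lymphoblastoid LYMP2-002 cells, 2500 per well, exposed to compounds for 24 h at 37 C in complete medium; viability read as intracellular ATP by CellTiter-Glo luminescence, AC50 from Hill fits.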

[18] = Cell Viability - LYMP2-007 (AID 979); conditions: LYMP2-007 lymphoblastoid cell viability; series mostly up to 92.2 µM;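 also: cells exposed to compound for 24 h before reading; nearly all actives have a fitted effect of over 60% in size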
How it was run: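 Luminescent ATP signal (CellTiter-Glo) serves as the viability read-out after 24 hr compound treatment of lymphoblastoid cells in complete medium at 37 C. Concentration-response data were fitted to the Hill equation to give AC50 values.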

[19] = Cell Viability - LYMP2-008 (AID 980); conditions: LYMP2-008 lymphoblastoid cell viability, qHTS; series mostly up to 92.2 µM; also: nearly all actives have a fitted effect of over 60% in size
How it was run: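 qHTS, human lymphoblastoid line, 2500 cells/well; 5 hr preincubation, 24 hr compound, 37 C. CellTiter-Glo ATP luminescence. AC50 via Hill equation. Tetraoctylammonium bromide positive control.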

[20] = target: Alpha-galactosidase (Coffea arabica) (UniProt Q42656); test: Counterscreen for Glucocerebrosidase Inhibitors: qHTS Assay for Coffee Bean alpha-Galactosidase at pH 4.5 (AID 957); conditions: purified coffee bean alpha-galactosidase, fluorogenic substrate; series mostly up to 76.9 µM
Sequence of Alpha-galactosidase (Coffea arabica) (Q42656 whole entry, looked up): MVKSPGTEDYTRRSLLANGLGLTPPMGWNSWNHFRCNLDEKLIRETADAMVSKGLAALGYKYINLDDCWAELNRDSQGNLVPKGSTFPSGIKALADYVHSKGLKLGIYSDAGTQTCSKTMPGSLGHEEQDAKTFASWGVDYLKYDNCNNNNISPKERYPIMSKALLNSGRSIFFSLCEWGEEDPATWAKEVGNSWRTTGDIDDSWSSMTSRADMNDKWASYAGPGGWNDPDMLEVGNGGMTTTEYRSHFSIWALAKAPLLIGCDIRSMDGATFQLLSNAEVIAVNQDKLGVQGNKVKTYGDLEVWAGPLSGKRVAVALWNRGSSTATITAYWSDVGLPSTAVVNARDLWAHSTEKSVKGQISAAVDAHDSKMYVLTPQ
How it was run: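 Coffee bean alpha-galactosidase 2 nM, substrate 4-MU-alpha-Gal 80 uM, pH 4.5 citrate/Tween-20, 20 min RT. Cpd titration 0.7 nM–77 uM. Stop pH 10, fluorescence 365/440 nm; Hill-equation AC50.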

Measured: Potency

COc1cc(OC)c(OC)cc1C=O
inactive: [1] | [2] | [3] | [4] | [5] | [6] | [7] | [8] | [9] | [10] | [11] | [12] | [13] | [14] | [15] | [16] | [17] | [18] | [19]

NCCS(=O)(=O)O
inactive: [20]

O=c1c(-c2ccc(O)cc2)coc2cc(O)cc(O)c12
inactive: [20]
